From PubChem BioAssay AID2314 (National Center for Advancing Translational Sciences (NCATS), 2010)
Where “and” joins values, the source holds several entries; their conditions need not be identical. Equal values may be shown once. Out of some 300,000 compounds screened, about 37,000 (12%) were called active. Only a selection was taken, and actives are over-represented in it overall. Unmarked numbers belong to inactive results. Cut-off read from the data, not from the text of the source: active = max response mostly above about 13% (no sharp cut-off); inactive = mostly below about 14%.

assay: Cycloheximide Counterscreen for Small Molecule Inhibitors of Shiga Toxin; settings: cell reporter, cycloheximide protein synthesis inhibition counterscreen; stronger effect = higher value; note: read at 38.3 µM for the half of the compounds with a filed dose; 0% is about no effect

SMILES	max response
COc1cc(C(=O)N2CCN(C/C=C/c3ccccc3)CC2)cc(OC)c1C	-2.42%
Cc1cc(C)c(C#N)c(SCc2ccccc2C(=O)O)n1	-3.7%
Cn1c(SCC(=O)N2CCCC2)nnc1-c1ccc2c(c1)OCO2	18.9% (active)
COc1ccc(CCNC(=O)C2CC3Cn4c(nc5cc(C)c(C)cc54)C3N2C)cc1 (stereo unspecified)	-2.66%
Cn1c(CC(=O)Nc2ccc(F)cc2)nnc1SCC(=O)NC1CCCCC1	-1.89%
N#Cc1ccc(N2Cc3ccccc3/C2=N/C(=O)Nc2ccc(Cl)cc2)cc1	15%
COC(=O)c1cc(NS(=O)(=O)c2ccc3c(c2)c(=O)n(C)c(=O)n3C)cc(C(=O)OC)c1	-10.6%
CC(C)(C)c1ccc(C(=O)N2CCC(C(=O)N3CCCCC3)CC2)cc1	-2.39%
CC(O)C(NS(=O)(=O)c1ccc(Cl)cc1)C(=O)OCc1cc([N+](=O)[O-])cc2c1OCOC2 (stereo unspecified)	-0.904%
CC1(C)CC(=O)C2=C(C1)Nc1cc(C(=O)c3ccccc3)ccc1NC2c1ccccn1 (stereo unspecified)	5.93%
COC(=O)CN1C(=O)[C@H]2[C@@H](/C=C/c3ccccc3)N3C(=O)CN(CC4CC4)C(=O)[C@@]3(Cc3ccccc3)[C@H]2C1=O	0.35%
CCCCc1nc(SCC(=O)Nc2nnc(C(C)C)s2)n[nH]1	26.4%
CN(C)C(=O)CCC(=O)N1CCCCC1C(=O)Nc1ccc(Oc2ccccc2F)cc1 (stereo unspecified)	-1.6%
COc1ccccc1NC(=O)/C=C/C(=O)O	-1.17%
Cc1ccc(CSc2nsc(C)c2C#N)cc1	22% (active)
O=C(CCCN1C(=O)/C(=C/c2cccs2)SC1=S)Nc1ccc(O)cc1	8.82%
Cc1cc(F)ccc1NC(=O)C(C)n1c2ccccc2c2nc(=O)cc(C)n21 (stereo unspecified)	-0.783%
Cc1ccc(S(=O)(=O)N2CCN(C(=O)c3cccs3)CC2)cc1	-2.84%
CCNCCC(=O)N1c2ccccc2Sc2ccc(NC(=O)OCC)cc21	-6.47%
Cc1ccc(N(CC(=O)Nc2cc(C)cc(C)c2)S(=O)(=O)c2cccc3nonc23)cc1	-2.6%
COc1cc(C(=O)N/C(=C\c2cn(C)c3ccccc23)C(=O)N2CCOCC2)cc(OC)c1OC	-5.05%
CCN(CC)CCCNC(=O)CCc1ccccc1	10.2%
COc1ccc(CCNc2nc(C)cc(C)n2)cc1OC	-4.51%
O=C(NCCCn1ccnc1)C(=O)c1cn(CC(=O)N2CCCCCC2)c2ccccc12	10.1%

SMILES	max response
CC1C(=O)Nc2ccccc2N1C(=O)c1ccc(F)cc1F (stereo unspecified)	1.08%
COc1cc(CNCc2ccc3c(c2)OCO3)c([N+](=O)[O-])cc1OC	13.8% (active)
S=C(c1ccccc1)N1CCCC1	-0.586%
COc1ccc(-n2cc(-c3ccccc3)c3c(=S)nc[nH]c32)cc1	-2.8%
CSc1nnc(NC(=O)c2nc(S(=O)(=O)Cc3ccc(C)cc3)ncc2Cl)s1	63.3% (active)
COC(=O)c1ccc(NC(=O)CSc2nnc(CNc3ccc(OC)cc3)n2C)cc1	15.4% (active)
O=C(CCC1CCCN(Cc2ccc(O)c(Cl)c2)C1)NCc1ccccc1F (stereo unspecified)	-1.08%
CNC(=O)c1cc2c(ccc3ccccc32)oc1=N	18.4%
Cc1ccc(S(=O)(=O)N(C)C)cc1NC(=O)COC(=O)C1COc2ccccc2O1 (stereo unspecified)	-1.56%
Cc1nc2nc(SCC(=O)Nc3cccc(F)c3)[nH]c2cc1Br	1.17%
COc1ccc(C(CCN2CCOCC2)c2c(OC)cc(OC)c3c2OC(=O)CC3c2ccc(OC)cc2)cc1 (stereo unspecified)	3.67%
S=C(NCc1ccc2c(c1)OCO2)NCc1ccco1	28.4% (active)
COc1ccccc1OCc1nc2ccccc2s1	27.4% (active)
O=C(Cc1ccc(S(=O)(=O)N2CCCC2)s1)NC1CCCCCC1	0.894%
CCC1CCCCN1C(=O)CSc1nc(C)cc(C)n1 (stereo unspecified)	0.953%
CSc1nccc(NC(=O)c2ccc(C(C)(C)C)cc2)n1	38.6% (active)
CN(Cc1ccc(F)cc1Cl)S(=O)(=O)c1cccs1	15.3%
CN(Cc1ccccc1)C(=O)COC(=O)c1ccccc1Nc1ccccc1	-1.45%
CCN(C(=O)COC(=O)/C=C/c1nc2ccccc2s1)C1CCS(=O)(=O)C1 (stereo unspecified)	-3.69%
CCN1CCN(C(=O)c2ccccc2N(C)S(=O)(=O)c2ccc(C)cc2)CC1	-3.44%
COc1ccc(CC(=O)Nc2c(C(N)=O)oc3ccccc23)cc1	-1.28%
Cc1ccccc1C(CC(=O)c1cccs1)C(C#N)C#N (stereo unspecified)	58.6% (active)
O=C1CCN(Cc2ccc([N+](=O)[O-])cc2)CCN1[C@H](CO)Cc1ccccc1	-3.88%
CCCn1c(C)cc(/C=C(\C#N)C(=O)OCC(=O)Nc2cc(OC)c(OC)c(OC)c2)c1C	31.9% (active)

SMILES	max response
COc1ccc(C(=O)ON=C2c3ccccc3-c3ccccc32)cc1OC	-2.66%
COc1ccc(COC(=O)c2ccc(Cl)c(S(=O)(=O)N3CCOCC3)c2)cc1F	6.51%
Cc1csc(NC(=O)CSc2ccc(-c3ccc(F)cc3)nn2)n1	-6.44%
CCOc1ccc(C(C(=O)NCCOC)N(CCOC)C(=O)CCC(=O)Nc2ccccn2)cc1 (stereo unspecified)	1.47%
Cc1ccccc1OCc1nnc(SCC(=O)N2c3ccccc3Sc3ccc(Cl)cc32)o1	-2.04%
COc1ccc(Cl)cc1NC(=O)C(C)N1CCc2ccccc21 (stereo unspecified)	-0.595%
CCOC(=O)N1CCN(C(=O)CSc2ccc(Cl)cc2)CC1	20.3% (active)
CCOc1ccc(CC(=O)Nc2ccc(S(=O)(=O)Nc3cc(C)on3)cc2)cc1OCC	-4.07%
CN(c1ccccc1)c1ccc([N+](=O)[O-])c2nonc12	12% (active)
CCOc1cc(/C=C2/N=C(c3ccc(C(C)(C)C)cc3)OC2=O)cc(Cl)c1OS(C)(=O)=O	-4.6%
O=C(NNS(=O)(=O)c1ccc([N+](=O)[O-])cc1)C1CCCCC1	10.1%
c1csc(-c2nc(-c3ccncc3)no2)c1	29.3% (active)
O=C(COC(=O)/C=C/c1nc2ccccc2s1)Nc1ccccc1Oc1ccccc1	-1.69%
CC(C)NS(=O)(=O)c1ccc(NC(=O)c2cccnc2)cc1	-3.02%
Cc1ccc(S/C(=N\S(=O)(=O)c2ccc(Cl)cc2)c2ccccc2)cc1	-3.74%
O=C(CN1CCN(c2ccc(Cl)cc2)CC1)c1ccccc1	5.7%
Cc1ccc(S(=O)(=O)N2CCN(C)CC2)cc1C(=O)NC1CCCCC1	-0.406%
O=C(Cn1ccc2cc(S(=O)(=O)N3CCCC3)ccc21)NCc1ccccc1	12.1%
CC(C)c1ccc(N2CCN(C(=O)c3ccccc3NC(=O)/C=C(\C(=O)O)c3ccccc3)CC2)cc1	24.6%
COc1ccc2c(c1)cc1n2CCN=C1NN	64.4% (active)
COc1ccc(CC(=O)c2ccc(O)cc2O)cc1OC	12.9% (active)
CCOC(=O)CSc1ccccn1	-1.11%
CC(=NCC1CCCO1)c1c(O)n(-c2ccccc2)c(=O)[nH]c1=O (stereo unspecified)	4.02%
CCN(CC)CCC(c1ccc2c(c1)OCO2)c1c(OC)cc(OC)c2c(-c3ccccc3)cc(=O)oc12 (stereo unspecified)	-5.1% and -16.4%

SMILES	max response
COc1ccc(C(=O)NCc2nnc(SCCOc3ccccc3)n2C)cc1	-1.69%
COc1ccc(CC(=O)N/N=C(\C)c2ccccn2)cc1	-3.12%
CC(=O)N1c2ccc(S(=O)(=O)N(C)CC(=O)N(C)Cc3ccccc3)cc2CC1C (stereo unspecified)	-2.22%
CCOC(=O)c1ccc(NC(=S)Nc2cc(C)cc(C)n2)cc1	-2.45%
COc1ccc(CCNC(=O)NS(=O)(=O)c2ccc(C)cc2)cc1OC	-2.33%
CCCNC(=O)OC[C@H]1O[C@H](CCO/N=C/[C@@H](NS(=O)(=O)c2ccc(C)cc2)[C@H](C)/C=C/CC(=O)OC)C=C[C@@H]1Oc1ccc(OC)cc1	-2.36%
CCOC(=O)C1CN(S(=O)(=O)c2ccc(F)cc2)C1	1.16%
CC1CN(C(=S)Nc2ccc(Br)cc2Cl)CC(C)O1 (stereo unspecified)	0.924%
COc1ccccc1/C=C/C(=O)NC(=S)N1CCOCC1	47.7% (active)
O=C(Oc1c(-c2ccco2)oc2ccccc2c1=O)c1cccnc1	12.7% (active)
Cc1cc(=O)n2[nH]c(-c3sccc3-n3c(C)ccc3C)cc2n1	5.31%
COC(=O)c1cc(N2CCNCC2)nc2ccccc12	-0.723%
O=C(O)CS/C(=C\c1ccc(F)cc1)c1nc2ccccc2s1	37.2% (active)
Cn1cc([N+](=O)[O-])c(C(=O)Nc2ccc3c(c2)OCCO3)n1	26.5% (active)
CCCCCC(=O)Nc1ccc(S(=O)(=O)Nc2ccc(Cl)nn2)cc1	5.65%
O=C(c1cccc(Br)c1)N1CCN(C2=NS(=O)(=O)c3ccccc32)CC1	-3.24%
CS(=O)(=O)N1CCN=C1SCc1ccc(F)cc1	-2.32%
O=C(NCc1ccc2c(c1)OCO2)c1sccc1Br	16.3% (active)
CCOc1cc(/C=C/c2nc3ccccc3c(=O)[nH]2)cc(Br)c1OC	2.32%
Cc1ccc(-c2cc(C(=O)N/N=C/C=C/c3ccco3)c3ccccc3n2)cc1C	26.2%
COc1ccc(OC)c(C(=O)c2ccc(C(=O)N3CCN(Cc4csc(C)n4)CC3)cc2)c1	-2.77%
COc1cc(NC(=O)c2ccccc2NS(=O)(=O)c2ccc(Cl)s2)cc(OC)c1	7.35%
COc1cc(CNCc2ccc(OC)c3ccccc23)cc(OC)c1OC	-1.1%
COc1ccc(-c2n[nH]c(C)c2-c2ccccc2OC)c(O)c1	-4.33%
